Most compounds without a hit are left out; they make up all but 4.9% or so of the library.
SKKanGAS inh – S. pyogenes SKKanGAS growth inhibitors in kanamycin, primary screen, streptokinase expression inhibitor project, SKKanGAS strain, BacTiter-Glo luminescence; 6 h; inhibition, % at 7.5 µM; 300,000 tested, 1.3% active; AID 1662, 2009;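 active = mean replicate score, as percent of positive control median, at least 50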;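 also: strain carries kanamycin resistance gene driven by streptokinase promoter and grows in 40 µg/ml kanamycin; loss of luminescence reflects streptokinase promoter inhibition or plain growth inhibition; 0% = median of DMSO wells and 100% = positive control at its reference dose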
tim10-1 inh – growth inhibitors of tim10-1 mutant yeast, primary screen, luminescence, uHTS; inhibition, % at 20 µM; 330,000 tested, 2.2% active; S. cerevisiae tim10-1 ts strain growth, BacTiter-Glo, 24 h;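 active = inhibition of at least 40%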;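 also: mutant grown at 25 °C; 0% = DMSO wells with yeast and 100% = wells holding no yeast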
NALP1 yeast inh – NALP1 inflammasome inhibitors in reconstituted yeast, colorimetric, S. cerevisiae, triplicate retest | S. cerevisiae NALP1/ASC/caspase-1 growth, X-gal OD620, 72 h | inhibition, % at 10 µM | 280,000 tested, 0.61% active | AID 2071, 2009; in the data active = inhibition mostly above about 24%, no sharp cut-off; inactive = mostly below about 32%
tim23-1 inh – growth inhibitors of tim23-1 mutant yeast, primary screen, luminescence, uHTS; inhibition, % at 20 µM; 330,000 tested, 1.3% active; S. cerevisiae tim23-1 growth, BacTiter-Glo luminescence, 24 h;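 active = growth inhibition of the mutant yeast at or above 50%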;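 also: temperature-sensitive mutant grown at 25 °C; plate controls were DMSO-treated mutant yeast for no effect and medium wells lacking yeast for full effect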
TIM10 inh – growth inhibitors of isogenic TIM10 control yeast, primary screen, counter-screen for tim10-1 yeast inhibitor project, luminescence, uHTS; 330,000 tested, 1.4% active; S. cerevisiae TIM10 strain growth, BacTiter-Glo luminescence, 24 h; inhibition, % at 10 µM; AID 463195, 2010;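 active = inhibition of 40% or more at the single tested concentration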;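 also: wild-type TIM10 isogenic control strain grown at permissive 25 °C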
NALP3 yeast inh – NALP3 inflammasome inhibitors in reconstituted yeast, primary screen, luminescence, uHTS | Yeast reconstituted NLRP3/ASC/caspase-1, beta-gal luminescence, 24 h | 330,000 tested, 0.39% active | inhibition, % at 10 µM;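 active = inhibition of 50% or more; inactive = inhibition below 50%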;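 also: plate controls were induced DMSO wells for no effect and uninduced yeast grown without galactose for full effect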
tim10-1 conf – growth inhibitors of tim10-1 mutant yeast, confirmation, single concentration, luminescence, S. cerevisiae; shares compounds with tim10-1 inh; S. cerevisiae tim10-1 ts strain growth, BacTiter-Glo, 24 h; inhibition, % at 20 µM; 7,400 tested, 56% active; AID 463213, 2010;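 active = inhibition of yeast growth at or above a set limit in either of two repeat tests at 20 µM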;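 also: tim10-1 mutant grown at permissive 25 °C to find synthetic lethal compounds; 0% = DMSO yeast wells and 100% = medium wells without yeast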
* = called active by the depositor; · = not tested or not shown.

SMILES	SKKanGAS inh	tim10-1 inh	NALP1 yeast inh	tim23-1 inh	TIM10 inh	NALP3 yeast inh	tim10-1 conf
CCCN(CCC)S(=O)(=O)c1cc(Br)cc2c1N(C(=O)CC)CC2	-6	46*	39	39	27	-1	34*
O=S(=O)(Nc1ccccc1)c1ccc(-c2cnc(C3CC3)o2)cc1	4	46*	21	34	3	2	-38
CCOC(=O)[C@H]1[C@H]2COc3ccc(Cl)cc3[C@@H]2N2C(=O)CNC(=O)[C@@]12C	·	6	·	9	-1	15	·
COc1ccc(Cl)cc1NC(=O)CNc1ccccc1CN(C)C1CCCCC1	-4	43*	-8	19	17	-11	30*
CCc1cccc(NC(=O)CCCn2nc(CC)n3c(cc4occc43)c2=O)c1	25	26	14	31	5	11	·
CC(C)C(NC(=O)CCNC(=O)c1ccc(C(C)(C)C)cc1)c1nc2ccccc2[nH]1 (stereo not given)	·	-1	·	-7	1	22	·
CCN(CC)C(=O)c1sc2nc(-c3cccs3)cc(-c3ccc(Cl)cc3)c2c1N	14	58*	12	34	38	14	38*
CCn1c(SCC(=O)Nc2ccc(Cl)cc2)nc2nc3c(cc2c1=O)CCCC3	5	9	26	-3	11	5	·
CCOCC(=O)Nc1nc2ccccc2s1	-10	-23	0	25	-3	31	·
CCOC(=O)C1CCN(c2cc3c(cc2NC(=O)c2ccccc2Cl)n(C)c(=O)n3C)CC1	-6	49*	4	33	3	20	-4
FC(F)(F)c1cccc(Sc2nc(-c3ccccc3)nnc2C(F)(F)F)c1	-13	40	22	22	15	3	·
O=C(c1noc2c1CCc1ccccc1-2)N1CCCc2ccccc21	-12	42*	-5	40	2	17	24
Cc1occc1C(=O)Nc1nnc(C(F)(F)F)s1	0	9	15	15	1	-1	·
CC(=O)Nc1ccc2nc(-c3ccc(Br)o3)[nH]c2c1	3	-26	22	0	5	7	·
CCOc1ccc(NS(=O)(=O)c2ccc3c(c2)N(C(C)=O)CCS3)cc1	7	9	-4	9	12	13	·
O=C1Nc2ccc(Br)cc2C1(O)c1ccccc1 (stereo not given)	5	21	-1	11	0	15	·
Cc1cc(NC(=S)N(CCN2CCOCC2)Cc2ccccc2F)ccc1Cl	-4	44*	2	25	32	5	16
CCOc1cccc2sc(N(CCN(CC)CC)C(=O)c3ccc(S(=O)(=O)N4CCCCC4)cc3)nc12	-1	48*	12	2	-11	9	22
CCOC(=O)c1c(OCCO)nn(-c2ccccc2)c1N	-6	-6	-13	8	9	16	·
CCOc1ccccc1C1N=C(c2ccc(OC)cc2)CC(c2ccccc2O)N1 (stereo not given)	-2	44*	2	42	18	33	18
O=C(/C=C/c1c(Cl)nc2ccccn12)N1CCN(c2ccccc2F)CC1	32	46*	6	41	32	27	36*
Cc1ccccc1C(=O)OCC(=O)N(C)c1ccccc1	-5	52*	-1	37	16	5	31*
O=C1ON=C(c2ccccc2)/C1=C/c1ccco1	7	36	14	41	19	10	·
Cc1c(NC(=O)COC(=O)c2ccc(Cl)nc2)c(=O)n(-c2ccccc2)n1C	·	-6	·	3	3	-2	·
COc1ccc(-c2nnc3c4ccccc4c(C)nn23)cc1	18	49*	-5	43	10	14	26
SMILES	SKKanGAS inh	tim10-1 inh	NALP1 yeast inh	tim23-1 inh	TIM10 inh	NALP3 yeast inh	tim10-1 conf
Cc1ccc(-c2ccc(/C=N/NC(N)=S)o2)cc1	-15	42*	-7	14	26	37	12
COc1ccc(F)cc1S(=O)(=O)n1nnc2ccccc21	-6	50*	-7	47	24	-60	41*
CSCC[C@H](NC(=O)c1cccc(S(=O)(=O)N2CCCCC2)c1)c1nc2ccccc2[nH]1	·	8	·	2	-6	8	·
CCOC(=O)N1CCN(C(=O)c2cccc(N3C(=O)NC4CC3(C)Oc3ccc(Cl)cc34)c2)CC1 (stereo not given)	5	45*	-20	5	20	7	11
O=C(C1CCN(S(=O)(=O)c2cccc3cccnc23)CC1)N1CC=C(c2ccccc2)CC1	·	43*	-4	29	28	5	17
C=CCNC(=O)/C(C#N)=C/c1ccccc1OCc1ccc(C(=O)OC)cc1	1	45*	19	45	31	14	27
CCOC(=O)C1CCN(S(=O)(=O)c2ccccc2[N+](=O)[O-])CC1	1	4	·	4	7	14	·
C[C@]12C=CC(=O)C=C1CCC1C2CC[C@@]2(C)C1CCC21OCCO1 (stereo not given in full)	·	5	·	41	6	27	·
Oc1ccccc1CNCCCN1CCOCC1	-4	-5	8	-15	-12	16	·
O=C1c2ccccc2C(=O)N1CC1CCCO1 (stereo not given)	-3	-18	34	-7	-3	15	·
O=C(Nc1cc(C(F)(F)F)ccc1N1CCOCC1)C1=NN(c2ccccc2)C(=O)CC1	6	-6	6	8	20	0	·
CC1CCN(S(=O)(=O)c2cccc(C(=O)Nc3nccs3)c2)CC1	-3	48*	-3	35	23	3	35*
COc1cc(C)c(Br)cc1S(=O)(=O)NCc1cccs1	-2	40*	31	40	32	-6	32*
COc1ccccc1Nc1nc(Cl)c(C=O)s1	-1	37	19	39	36	5	·
O=C(CSc1ncccc1C(=O)O)NC12CC3CC(CC(C3)C1)C2	6	-3	-9	1	4	7	·
CC(C)NC(=O)C(=O)Nc1ccc2c(c1)N(S(=O)(=O)c1cccs1)CCC2	-10	43*	·	35	26	12	21
Cc1c(C(=O)Nc2ccc(S(=O)(=O)Nc3ncccn3)cc2)oc2ccc(Cl)cc12	24	15	-1	9	1	7	·
OCCC#Cc1c(-c2ccsc2)sc2ccccc12	-4	46*	-7	0	2	-20	28
CCCNC(=S)Nc1ccc(Nc2ccccc2)cc1	-5	42*	-4	25	1	25	24
